Results on 39 molecules are retold here after PubChem BioAssay.

As usually defined, the inhibition is the change of the read-out against control, counted positive when it falls.

A number with no mark means an inactive call. How the calls were made is not given here. Where a SMILES comes first, the peptide text is derived from it. The star is where a group is joined. Boc = CC(C)(C)OC(=O)*

The assay deals with Pantothenate synthetase (Mycobacterium tuberculosis (strain ATCC 25618 / H37Rv)) (UniProt P9WIL5). The assay is described as follows: Coupled enzyme confirmation of inhibitors against recombinant Mtb PanC (AID 375).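 Further: 0% = full reaction with vehicle and 100% = no enzyme background.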 Particulars: coupled enzyme assay; at 10 µM, stronger effect = higher value.
Sequence of Pantothenate synthetase (Mycobacterium tuberculosis (strain ATCC 25618 / H37Rv)) (P9WIL5 whole entry, looked up): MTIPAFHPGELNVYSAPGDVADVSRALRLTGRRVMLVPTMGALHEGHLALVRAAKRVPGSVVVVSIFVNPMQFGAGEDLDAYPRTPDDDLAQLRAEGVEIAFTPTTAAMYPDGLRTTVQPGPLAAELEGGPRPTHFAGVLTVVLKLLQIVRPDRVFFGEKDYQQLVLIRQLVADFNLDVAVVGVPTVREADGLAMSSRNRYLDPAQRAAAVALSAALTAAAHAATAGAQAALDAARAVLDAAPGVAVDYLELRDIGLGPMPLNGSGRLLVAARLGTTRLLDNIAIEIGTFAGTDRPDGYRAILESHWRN
Turning to `COc1cc(S(=O)(=O)NC2CCCCC2C)ccc1Cl` (centres undefined), the inhibition is 0%.

As for `C=COC(=O)CSc1snc(SCC(=O)OC)c1C#N`, the inhibition was 0%.

Regarding `Cc1cc2ncn(S(=O)(=O)c3ccc(S(=O)(=O)N4CCOCC4)cc3)c2cc1C`, the inhibition is 5%.

Consider `O=C1C/C(=C/NCc2ccccc2)C(=O)N1`, for which the inhibition is 3%.

For `c1ccc2c(c1)Cc1cc(CN3CCOCC3)ccc1-2`, the inhibition is 3%.

Take `CC(C)(C)c1cc(NS(=O)(=O)c2ccc3c(c2)OCCO3)on1`: the inhibition was 0%.

In the case of `Cc1nc2ccccc2cc1O`, the inhibition is 0%.

For the molecule `CCOC(=O)N1CCN(CC(=O)c2c(C)[nH]c3ccccc23)CC1`, the inhibition is 0%.

Turning to `O=C(COC(=O)c1cncc(Br)c1)NCCC1=CCCCC1`, the inhibition was 0%.

As for `CN(C1CCCCC1)S(=O)(=O)c1ccc(S(=O)(=O)N2CCN(CCC#N)CC2)cc1`, the inhibition is 6%.

As to `S=c1[nH]ncn1-c1ccccn1`, the inhibition is 5%.

Take `CCc1ccc2oc(-c3cc(N)ccc3Cl)nc2c1`: the inhibition was 2%.

In the case of `CC1CC(C)CN(CCCNC(=O)COc2cc(=O)n(C)c3ccccc23)C1` (centres undefined), the inhibition was 0%.

As for `O=C(C1CC1)N1CCC(c2nc(-c3ccc(S(=O)(=O)NCC4CCCO4)cc3)no2)CC1` (centres undefined), the inhibition is 0%.

As for `CCCc1cc(=O)oc2cc(C)cc(OC(=O)c3ccco3)c12`, the inhibition was 0%.

As for `NCc1ccc(S(N)(=O)=O)cc1`, the inhibition is 2%.

Take `Cc1ccc(-c2cc(C(F)F)nc(NCC3CCCO3)n2)cc1` (centres undefined): the inhibition was 3%.

For the molecule `CCOC(=O)C1=C(NC#N)OC(C)=C(C)C1c1ccc(O)cc1` (centres undefined), the inhibition was 0%.

With `O=C(O)c1cc(-c2ccccc2)nc2ccccc12`, the inhibition is 3%.

In the case of `Cc1cc2ccccc2n1CCNC(=O)c1ccc(S(=O)(=O)N2CCOCC2)cc1`, the inhibition is 4%.

As for `CC(=O)Nc1cccc(NC(=O)CSc2nnnn2C)c1`, the inhibition was 0%.

As to `COc1ccc(-c2coc3cc(O)cc(O)c3c2=O)cc1`, the inhibition is 5%.

Consider `O=S(=O)(c1ccc(S(=O)(=O)N(Cc2ccco2)Cc2ccccc2Cl)cc1)N1CCCC1`, for which the inhibition was 0%.

On to `Cc1cccc(N2C(=O)CC(N3CCN(c4cccc(C(F)(F)F)c4)CC3)C2=O)c1` (centres undefined), for which the inhibition was 1%.

Regarding `CC(C)OC(=O)CSc1nnc(-c2cccnc2)n1Cc1ccccc1`, the inhibition is 3%.

For `CCOc1ccccc1-c1nc(-c2ccc(C)nc2OC)no1`, the inhibition is 3%.

In the case of `CC1=C(C(N)=O)C(c2ccccn2)n2nc(-c3ccccc3Cl)nc2N1` (centres undefined), the inhibition was 5%.

With `Cc1oc(-c2ccccc2F)nc1CS(=O)(=O)CC(=O)NCCCN1CCc2ccccc2C1`, the inhibition is 0%.

In the case of `CC(=O)N(CCN(C(C)=O)c1ccccc1)c1ccccc1`, the inhibition was 0%.

In the case of `Nc1nonc1N1CCCCC1`, the inhibition is 0%.

For the molecule `NS(=O)(=O)c1ccc(CCNC(=O)c2cccnc2)cc1`, the inhibition was 1%.

Consider `Cc1cc(NC(=O)c2cnn3cccnc23)no1`, for which the inhibition was 3%.

As for `Cc1ccc2c(c1)NC(=O)C(CC(=O)NC1CCCCC1C)O2` (centres undefined), the inhibition is 11%.

As to `Cc1cc(C)c2c(N)c(C(=O)c3ccccc3)oc2n1`, the inhibition was 0%.

Consider `O=C(Cn1nnc(-c2ccccc2)n1)Nc1ccccc1N1CCOCC1`, for which the inhibition is 0%.

Regarding `COCCN(C(=O)Cn1nnc2ccccc21)C(C(=O)NC1CCCC1)c1cc(OC)ccc1OC` (centres undefined), the inhibition is 6%.

As for `CCOC(=O)CC(=O)CSc1nc(-c2cccnc2)ccc1C#N`, the inhibition was 0%.

On to `CC(C)(C)OC(=O)N1CCCC1C(=O)N1CCCC1C(=O)N1CCCC1C(=O)O` (stereo not drawn) (Boc-Pro-Pro-Pro-OH; configuration not given here), for which the inhibition was 3%.

Regarding `CCOc1cc(C2NC(=O)NC(O)(C(F)(F)F)C2C(=O)c2ccccc2)ccc1OC` (centres undefined), the inhibition is 3%.
